# Data taken from PubChem BioAssay (NCI).
# This is part of a sample that, as a whole, favours compounds with a hit. Of some 83,000 tested, about 20% had one in any assay.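 Values shown are percent growth following 48 h exposure of cells in 96-well plates to a single concentration of compound; below 10 was considered active.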 Activity calls are given as the source filed them.
# How the values were obtained:
# Assay in all cases: NCI-60 one-dose screen, 48 h (100 = growth as untreated, 0 = no growth, -100 = all killed)
# Details in all cases: 10 µM unless noted
# HCT-15 colon = tested on: HCT-15 colon
# HT29 colon = tested on: HT29 colon
# SNB-75 CNS = tested on: SNB-75 CNS
# SNB-19 CNS = tested on: SNB-19 CNS
# U251 CNS = tested on: U251 CNS
# PC-3 prostate = tested on: PC-3 prostate
# SK-MEL-5 melanoma = tested on: SK-MEL-5 melanoma
# UACC-62 melanoma = tested on: UACC-62 melanoma
# LOX IMVI melanoma = tested on: LOX IMVI melanoma
# SK-MEL-28 melanoma = tested on: SK-MEL-28 melanoma
# SK-MEL-2 melanoma = tested on: SK-MEL-2 melanoma
# EKVX NSCLC = tested on: EKVX NSCLC
# SN12C renal = tested on: SN12C renal
# UO-31 renal = tested on: UO-31 renal
# TK-10 renal = tested on: TK-10 renal
# ACHN renal = tested on: ACHN renal
# CAKI-1 renal = tested on: CAKI-1 renal
# A498 renal = tested on: A498 renal
# CCRF-CEM leukemia = tested on: CCRF-CEM leukemia
# MOLT-4 leukemia = tested on: MOLT-4 leukemia
Structure (SMILES),growth (HCT-15 colon),growth (HT29 colon),growth (SNB-75 CNS),growth (SNB-19 CNS),growth (U251 CNS),growth (PC-3 prostate),growth (SK-MEL-5 melanoma),growth (UACC-62 melanoma),growth (LOX IMVI melanoma),growth (SK-MEL-28 melanoma),growth (SK-MEL-2 melanoma),growth (EKVX NSCLC),growth (SN12C renal),growth (UO-31 renal),growth (TK-10 renal),growth (ACHN renal),growth (CAKI-1 renal),growth (A498 renal),growth (CCRF-CEM leukemia),growth (MOLT-4 leukemia)
COc1ccc(Cl)cc1Nc1nc(C(F)(F)F)ccc1C(=O)N/N=C/c1ccc([N+](=O)[O-])cc1,3.38% (active),2.62% (active),29.5% (inactive),22.9% (inactive),-27% (active),-5.64% (active),-17.7% (active),17.3% (inactive),-32.8% (active),22.8% (inactive),-8.38% (active),0.805% (active),5.05% (active),-1.49% (active),10.5% (inactive),-9.86% (active),4.56% (active),3.24% (active),9.15% (active),2.93% (active)
CN(C)c1ccc(/C=C2\C=C(c3nc4ccccc4s3)OC2=O)cc1,102% (inactive),98.2% (inactive),87.2% (inactive),95.3% (inactive),98.4% (inactive),78.5% (inactive),96.4% (inactive),75.4% (inactive),91% (inactive),106% (inactive),107% (inactive),94% (inactive),97.1% (inactive),73.4% (inactive),118% (inactive),92.2% (inactive),76% (inactive),112% (inactive),99% (inactive),94.8% (inactive)
CCOc1ccc(/C=C/C(=O)c2cccc(OCCCOc3cccc(C(=O)/C=C/c4ccc(OCC)cc4)c3)c2)cc1,75.9% (inactive),94.2% (inactive),83.9% (inactive),92.1% (inactive),103% (inactive),75.2% (inactive),75.2% (inactive),57.9% (inactive),83.5% (inactive),87.1% (inactive),106% (inactive),76.9% (inactive),79.5% (inactive),73.4% (inactive),120% (inactive),79.4% (inactive),78% (inactive),73.4% (inactive),67.9% (inactive),73.5% (inactive)
ClC(Cl)c1nc(-c2ccccc2)n2nc(-c3ccccc3)cc2n1,-16% (active),1.24% (active),-37.5% (active),6.64% (active),-14.9% (active),17.2% (inactive),84.4% (inactive),68.4% (inactive),72.1% (inactive),25.5% (inactive),72.1% (inactive),-22.1% (active),58.7% (inactive),3.46% (active),0.776% (active),-57% (active),-34.7% (active),-26.5% (active),63.3% (inactive),30.8% (inactive)
Cc1cccc(N2C(=O)/C(=C/C(Cl)=C/c3ccc([N+](=O)[O-])cc3)SC2=S)c1C,-20.3% (active),-7.89% (active),-19.1% (active),26.3% (inactive),4.72% (active),8.37% (active),-33.4% (active),0.485% (active),-70.4% (active),24.2% (inactive),64% (inactive),-3.56% (active),-13.4% (active),-72.6% (active),-9.69% (active),-84.1% (active),35.7% (inactive),61.1% (inactive),3.24% (active),5.73% (active)
CC(=O)Nc1sc2c(c1-c1nc3ccccc3s1)CNC2,11.3% (inactive),15.7% (inactive),29.5% (inactive),26.8% (inactive),27.3% (inactive),21.7% (inactive),17.4% (inactive),20.1% (inactive),3.64% (active),34.2% (inactive),23.2% (inactive),30.6% (inactive),27.9% (inactive),6.46% (active),29% (inactive),9.91% (active),23.8% (inactive),36.6% (inactive),22.6% (inactive),10.4% (inactive)
NS(=O)(=O)c1ccc(C(=O)NN2C(=O)c3ccccc3C2=O)cc1,107% (inactive),111% (inactive),74.8% (inactive),102% (inactive),106% (inactive),105% (inactive),103% (inactive),102% (inactive),103% (inactive),113% (inactive),116% (inactive),105% (inactive),104% (inactive),89.9% (inactive),103% (inactive),112% (inactive),94% (inactive),73.3% (inactive),107% (inactive),107% (inactive)
Nc1ccc(Br)cc1C(F)(F)F,106% (inactive),108% (inactive),109% (inactive),104% (inactive),109% (inactive),105% (inactive),103% (inactive),108% (inactive),99.2% (inactive),121% (inactive),104% (inactive),109% (inactive),99.8% (inactive),88.1% (inactive),108% (inactive),96.5% (inactive),104% (inactive),107% (inactive),101% (inactive),108% (inactive)
C#CCOc1ccc2nc(CCl)c(Cl)c(Nc3cccc(C(F)(F)F)c3)c2c1,36.3% (inactive),75.6% (inactive),70.5% (inactive),98.5% (inactive),77.3% (inactive),85.1% (inactive),58.2% (inactive),71.2% (inactive),-1.15% (active),108% (inactive),84.4% (inactive),91.1% (inactive),68.6% (inactive),51.8% (inactive),89.8% (inactive),52.1% (inactive),77% (inactive),104% (inactive),20.9% (inactive),29.5% (inactive)
Nc1cccc(-c2ccc(COc3ccc(CC4SC(=O)NC4=O)cc3)cc2)c1 (stereo not given),34.3% (inactive),100% (inactive),54.4% (inactive),69.3% (inactive),45.9% (inactive),59.7% (inactive),14.8% (inactive),55.4% (inactive),57.5% (inactive),55.9% (inactive),52.3% (inactive),62.2% (inactive),68.6% (inactive),53.3% (inactive),91.5% (inactive),62.6% (inactive),47.3% (inactive),110% (inactive),52.3% (inactive),43.2% (inactive)
CSc1ccc(N2C(=N)C(=S)N(c3ccc(C)cc3)C2=O)cc1,85.9% (inactive),107% (inactive),89.9% (inactive),101% (inactive),91% (inactive),74% (inactive),101% (inactive),92.8% (inactive),87.4% (inactive),106% (inactive),118% (inactive),93.9% (inactive),94% (inactive),75.5% (inactive),109% (inactive),88.2% (inactive),82.7% (inactive),104% (inactive),80.6% (inactive),89.8% (inactive)
O=C(Cn1nc(-c2cccc3ccccc23)ccc1=O)NCc1cccc(Cl)c1,28.9% [50 µM] (inactive),43% [50 µM] (inactive),74.3% [50 µM] (inactive),45.3% [50 µM] (inactive),35% [50 µM] (inactive),19.6% [50 µM] (inactive),5.82% [50 µM] (active),35.2% [50 µM] (inactive),28.6% [50 µM] (inactive),56% [50 µM] (inactive),59.2% [50 µM] (inactive),21% [50 µM] (inactive),46.4% [50 µM] (inactive),15.3% [50 µM] (inactive),40.7% [50 µM] (inactive),28.9% [50 µM] (inactive),40.2% [50 µM] (inactive),26.8% [50 µM] (inactive),43.9% [50 µM] (inactive),20.5% [50 µM] (inactive)
CCOC(=O)c1nnn(-c2no[n+]([O-])c2-c2ccc(OC)cc2)c1COc1cccc2cccnc12,22.2% (inactive),3.79% (active),73.1% (inactive),25.2% (inactive),14.9% (inactive),34.2% (inactive),-22.4% (active),8.44% (active),-43.1% (active),58.2% (inactive),3.57% (active),44.8% (inactive),3.95% (active),34.3% (inactive),33.2% (inactive),21.8% (inactive),24.1% (inactive),103% (inactive),4.84% (active),10% (inactive)
